Measurements as given in PubChem BioAssay.
The source made the active and inactive calls.

Key:
[1] = system: PRMT1 (protein arginine N-methyltransferase 1); assay: PRMT1 binders on small-molecule microarrays, primary screen, biochemical, small-molecule microarray, 635 nm fluorescence (AID 1088); conditions: small-molecule microarray binding, higher = more signal;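 note: binding of Prmt1 protein to compounds spotted on small-molecule microarray slides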
[2] = yeast growth modulation, basal conditions, primary screen, YJM789 clinical isolate, OD600, 24 h (AID 1089);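 note: growth of clinical yeast isolate S. cerevisiae YJM 789 seeded 1000 cells per well; test concentration not given here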; conditions: S. cerevisiae YJM789 growth, higher = more signal, called active from +8 up or from −8 down
[3] = fission yeast growth modulation, primary screen, strain 972, OD600, 24 h, no modulator (AID 1090);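 note: basal condition with compound alone and no growth modifier present; test concentration not given here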; conditions: S. pombe 972 growth, higher = more signal, called active from +8 up or from −8 down
[4] = S. cerevisiae growth modulation with rapamycin, primary screen, strain BY4716, OD600, 96 h (AID 1091); conditions: higher = more signal, called active from +8 up or from −8 down; note: test concentration not given here
[5] = target: Torsin-1A-interacting protein 2 (Homo sapiens) (UniProt Q8NFQ8); assay: LULL1 binders on small-molecule microarray, primary screen, cell lysate, human LULL1 lysate, 635/667 nm fluorescence (AID 1092); conditions: hLULL1 lysate binding, 635 nm fluorescence, higher = more signal;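 note: probe is lysate of COS7 cells overexpressing human LULL1; score merges per-feature 667 nm fluorescence with signal-to-noise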
Sequence of Torsin-1A-interacting protein 2 (Homo sapiens) (Q8NFQ8 whole entry, looked up): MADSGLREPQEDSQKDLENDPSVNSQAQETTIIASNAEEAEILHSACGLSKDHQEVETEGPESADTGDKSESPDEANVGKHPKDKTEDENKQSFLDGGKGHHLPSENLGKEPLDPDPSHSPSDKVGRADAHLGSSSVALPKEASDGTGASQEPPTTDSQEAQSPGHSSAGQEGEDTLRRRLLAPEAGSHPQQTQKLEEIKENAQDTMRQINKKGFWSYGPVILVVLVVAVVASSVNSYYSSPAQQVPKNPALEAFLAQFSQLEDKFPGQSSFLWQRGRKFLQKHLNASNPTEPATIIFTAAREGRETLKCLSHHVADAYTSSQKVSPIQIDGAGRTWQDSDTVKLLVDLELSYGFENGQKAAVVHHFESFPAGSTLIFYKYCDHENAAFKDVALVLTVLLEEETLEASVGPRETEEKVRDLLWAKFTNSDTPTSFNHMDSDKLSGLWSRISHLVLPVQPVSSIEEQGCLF

[6] = E. coli growth modulation, two-sided OD650, primary screen, E. coli filamentation project, strain DRC41, 24 h (AID 1093); conditions: OD650, 24 h, higher = more signal, called active from +8 up or from −8 down;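 note: MC1000 strain lacking acrAB efflux and sulA so SOS filamentation is blocked; test concentration not given here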
[7] = small-molecule microarray binders of probe aLefty2, primary screen, biochemical, biotinylated probe, 635/667 nm fluorescence (AID 1094); conditions: higher = more signal;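 note: score merges spot fluorescence near 667 nm with spot signal-to-noise ratio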
[8] = system: Noggin (protein binding on small-molecule microarray); assay: Noggin binders on small-molecule microarray, primary screen, biochemical, 635/667 nm fluorescence (AID 1095); conditions: 635 nm fluorescence, higher = more signal;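 note: score merges 667 nm feature fluorescence with signal to noise over triplicate slides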
[9] = target: Neurogenic locus notch homolog protein 3 (Homo sapiens) (UniProt Q9UM47); assay: NOTCH3 binders on small-molecule microarray, primary screen, biochemical, 635/667 nm fluorescence (AID 1096); conditions: NOTCH3 binding, 635 nm fluorescence, higher = more signal
Sequence of Neurogenic locus notch homolog protein 3 (Homo sapiens) (Q9UM47 whole entry, looked up): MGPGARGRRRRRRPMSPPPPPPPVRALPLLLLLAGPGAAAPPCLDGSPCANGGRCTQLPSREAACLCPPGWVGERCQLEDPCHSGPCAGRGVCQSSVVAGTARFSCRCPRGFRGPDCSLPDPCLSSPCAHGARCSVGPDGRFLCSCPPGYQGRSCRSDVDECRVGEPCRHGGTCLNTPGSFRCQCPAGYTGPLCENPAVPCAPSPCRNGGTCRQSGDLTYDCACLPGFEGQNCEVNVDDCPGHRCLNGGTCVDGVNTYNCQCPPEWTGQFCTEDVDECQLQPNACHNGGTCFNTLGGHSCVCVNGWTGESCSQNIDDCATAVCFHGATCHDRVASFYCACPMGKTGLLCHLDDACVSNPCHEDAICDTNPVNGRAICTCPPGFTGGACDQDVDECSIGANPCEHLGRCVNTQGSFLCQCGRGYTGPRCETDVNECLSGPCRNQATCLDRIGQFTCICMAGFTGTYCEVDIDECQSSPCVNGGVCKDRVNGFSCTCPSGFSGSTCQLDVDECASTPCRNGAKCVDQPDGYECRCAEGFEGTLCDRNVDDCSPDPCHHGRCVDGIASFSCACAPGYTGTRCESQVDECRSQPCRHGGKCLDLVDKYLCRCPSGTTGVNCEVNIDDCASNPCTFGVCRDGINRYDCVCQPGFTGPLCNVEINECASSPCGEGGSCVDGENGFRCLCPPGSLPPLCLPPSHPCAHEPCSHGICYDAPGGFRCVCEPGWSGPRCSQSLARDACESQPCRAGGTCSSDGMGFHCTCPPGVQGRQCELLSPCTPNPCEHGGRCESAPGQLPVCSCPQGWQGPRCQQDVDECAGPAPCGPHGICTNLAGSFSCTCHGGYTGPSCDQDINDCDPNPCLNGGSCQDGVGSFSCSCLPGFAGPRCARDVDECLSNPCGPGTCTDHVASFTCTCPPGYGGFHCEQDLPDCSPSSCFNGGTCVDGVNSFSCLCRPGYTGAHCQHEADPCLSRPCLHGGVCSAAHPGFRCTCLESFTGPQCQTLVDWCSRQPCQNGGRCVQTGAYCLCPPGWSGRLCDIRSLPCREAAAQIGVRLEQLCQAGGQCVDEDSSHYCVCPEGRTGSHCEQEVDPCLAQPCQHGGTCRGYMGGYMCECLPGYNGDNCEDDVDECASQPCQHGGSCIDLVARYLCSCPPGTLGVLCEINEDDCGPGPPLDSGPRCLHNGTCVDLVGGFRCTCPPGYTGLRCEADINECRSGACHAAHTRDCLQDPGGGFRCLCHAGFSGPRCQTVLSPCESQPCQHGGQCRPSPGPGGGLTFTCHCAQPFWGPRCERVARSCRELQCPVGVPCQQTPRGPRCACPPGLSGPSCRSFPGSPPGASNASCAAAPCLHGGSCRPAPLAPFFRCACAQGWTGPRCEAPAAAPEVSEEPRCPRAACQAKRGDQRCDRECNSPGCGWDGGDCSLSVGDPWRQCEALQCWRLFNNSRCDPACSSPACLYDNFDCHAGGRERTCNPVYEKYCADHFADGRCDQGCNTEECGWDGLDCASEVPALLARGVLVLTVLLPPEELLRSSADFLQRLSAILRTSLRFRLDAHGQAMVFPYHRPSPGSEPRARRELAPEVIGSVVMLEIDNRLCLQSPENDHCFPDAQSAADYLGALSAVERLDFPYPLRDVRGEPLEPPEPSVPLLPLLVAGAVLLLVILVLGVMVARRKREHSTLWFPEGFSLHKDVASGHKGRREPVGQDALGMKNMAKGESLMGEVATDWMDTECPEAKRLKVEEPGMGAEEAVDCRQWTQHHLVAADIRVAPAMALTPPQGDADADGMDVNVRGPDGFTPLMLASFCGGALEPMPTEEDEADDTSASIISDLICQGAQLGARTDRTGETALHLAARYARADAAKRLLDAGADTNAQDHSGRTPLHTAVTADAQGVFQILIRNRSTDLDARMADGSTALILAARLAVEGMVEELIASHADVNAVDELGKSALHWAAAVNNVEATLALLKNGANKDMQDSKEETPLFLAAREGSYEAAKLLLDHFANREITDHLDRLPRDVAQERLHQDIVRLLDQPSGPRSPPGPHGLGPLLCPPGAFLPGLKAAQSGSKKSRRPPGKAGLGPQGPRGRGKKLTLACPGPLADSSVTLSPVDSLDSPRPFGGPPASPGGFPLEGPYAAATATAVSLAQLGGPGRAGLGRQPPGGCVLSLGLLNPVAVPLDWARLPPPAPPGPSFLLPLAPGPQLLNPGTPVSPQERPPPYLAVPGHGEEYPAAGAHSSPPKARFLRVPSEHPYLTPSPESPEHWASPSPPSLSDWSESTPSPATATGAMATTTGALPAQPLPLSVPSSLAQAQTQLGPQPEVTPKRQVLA

[10] = small-molecule microarray binders of probe aEGFR, primary screen, biochemical, biotinylated probe, 635/667 nm fluorescence (AID 1097); conditions: higher = more signal;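 note: probe is a biotinylated anti-EGFR antibody binding compounds printed on slides; score combines fluorescence near 667 nm and signal to noise of each spot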
[11] = system: Plasmodium falciparum Sir2 (PF13_0152, Sir2A); assay: pfSir2 binders on small-molecule microarrays, primary screen, biochemical, small-molecule microarray, 635 nm fluorescence (AID 1098); conditions: small-molecule microarray binding, fluorescence 635 nm; higher = more signal;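 note: score merges spot fluorescence intensity with its signal-to-noise ratio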
[12] = small-molecule microarray binders of probe aDKK1, primary screen, biochemical, biotinylated probe, 635/667 nm fluorescence (AID 1099); conditions: higher = more signal;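 note: score merges 667nm spot fluorescence with signal to noise across triplicate slides; reference of the scale not given here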
[13] = small-molecule microarray binders of probe aCHRDL2, primary screen, biochemical, biotinylated probe, 635/667 nm fluorescence (AID 1100); conditions: higher = more signal
[14] = splicing luciferase reporter signal modulators, primary screen, spliceosome inhibition project, cell-based, HEK293, splice +/- reporter (AID 1101); conditions: luminescence, 24 h, higher = more signal, called active from +8 up or from −8 down;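 note: HEK293 cells carrying a splicing-competent luciferase reporter gene; test concentration not given here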
[15] = target: Fibroblast growth factor 10 (Homo sapiens) (UniProt O15520); assay: FGF10 binders on small-molecule microarrays, primary screen, biochemical, small-molecule microarray, 635 nm fluorescence (AID 1102); conditions: FGF10 binding, fluorescence 635 nm, higher = more signal
Sequence of Fibroblast growth factor 10 (Homo sapiens) (O15520 whole entry, looked up): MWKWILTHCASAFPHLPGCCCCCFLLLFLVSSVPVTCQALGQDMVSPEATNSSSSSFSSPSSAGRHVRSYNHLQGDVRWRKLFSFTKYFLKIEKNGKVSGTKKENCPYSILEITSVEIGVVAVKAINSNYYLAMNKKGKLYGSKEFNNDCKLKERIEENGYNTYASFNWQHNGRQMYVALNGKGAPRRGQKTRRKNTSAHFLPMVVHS

[16] = system: glycogen synthase kinase-3 (GSK3A per assay name; protocol says GSK3B); assay: GSK3 binders on small-molecule microarrays, primary screen, biochemical, small-molecule microarray, 635 nm fluorescence, GSK3A (AID 1103); conditions: small-molecule microarray binding, fluorescence 635 nm; higher = more signal; note: the record names both GSK3A and GSK3B
[17] = target: Epidermal growth factor receptor (Homo sapiens) (UniProt P00533); assay: EGFR binders on small-molecule microarrays, primary screen, biochemical, small-molecule microarray, 635 nm fluorescence (AID 1104); conditions: EGFR binding, higher = more signal;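 note: score merges 667 nm emission intensity with spot signal to noise over triplicate slides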
Sequence of Epidermal growth factor receptor (Homo sapiens) (P00533 whole entry, looked up): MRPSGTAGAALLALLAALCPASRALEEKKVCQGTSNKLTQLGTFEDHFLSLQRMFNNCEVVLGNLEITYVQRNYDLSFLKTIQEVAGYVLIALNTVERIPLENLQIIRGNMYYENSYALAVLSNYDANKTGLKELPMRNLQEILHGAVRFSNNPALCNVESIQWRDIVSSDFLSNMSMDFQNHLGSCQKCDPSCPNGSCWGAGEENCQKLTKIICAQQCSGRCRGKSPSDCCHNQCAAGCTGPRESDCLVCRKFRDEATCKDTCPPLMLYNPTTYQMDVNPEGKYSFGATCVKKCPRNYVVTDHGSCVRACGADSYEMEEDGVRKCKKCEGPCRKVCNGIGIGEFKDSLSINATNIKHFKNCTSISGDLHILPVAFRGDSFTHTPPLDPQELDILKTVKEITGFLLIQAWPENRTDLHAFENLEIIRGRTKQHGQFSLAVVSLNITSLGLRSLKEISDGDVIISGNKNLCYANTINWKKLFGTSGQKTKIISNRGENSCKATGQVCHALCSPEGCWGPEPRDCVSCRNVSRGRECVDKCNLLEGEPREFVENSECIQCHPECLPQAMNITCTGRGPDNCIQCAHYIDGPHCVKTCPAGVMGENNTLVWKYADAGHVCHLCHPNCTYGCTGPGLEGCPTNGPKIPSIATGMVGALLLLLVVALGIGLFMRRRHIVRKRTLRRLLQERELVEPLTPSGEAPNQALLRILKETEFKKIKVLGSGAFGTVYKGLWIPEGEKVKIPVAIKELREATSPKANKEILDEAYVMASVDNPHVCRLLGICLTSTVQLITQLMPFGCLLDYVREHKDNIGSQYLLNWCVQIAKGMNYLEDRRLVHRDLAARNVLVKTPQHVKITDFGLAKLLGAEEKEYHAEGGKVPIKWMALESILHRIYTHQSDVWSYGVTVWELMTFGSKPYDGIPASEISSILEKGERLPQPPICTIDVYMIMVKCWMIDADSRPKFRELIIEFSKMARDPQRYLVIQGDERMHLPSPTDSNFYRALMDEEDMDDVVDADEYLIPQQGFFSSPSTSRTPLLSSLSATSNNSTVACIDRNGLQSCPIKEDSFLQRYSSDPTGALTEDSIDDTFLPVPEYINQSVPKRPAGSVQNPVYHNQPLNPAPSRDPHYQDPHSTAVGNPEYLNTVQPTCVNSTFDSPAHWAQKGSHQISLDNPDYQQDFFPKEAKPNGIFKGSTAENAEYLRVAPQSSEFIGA

[18] = target: Follistatin-related protein 3 (Homo sapiens) (UniProt O95633); assay: FSTL3 binders on small-molecule microarrays, primary screen, biochemical, small-molecule microarray, 635 nm fluorescence (AID 1105); conditions: FSTL3 binding, higher = more signal;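 note: score merges emission near 667 nm and signal to noise per printed spot across three slides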
Sequence of Follistatin-related protein 3 (Homo sapiens) (O95633 whole entry, looked up): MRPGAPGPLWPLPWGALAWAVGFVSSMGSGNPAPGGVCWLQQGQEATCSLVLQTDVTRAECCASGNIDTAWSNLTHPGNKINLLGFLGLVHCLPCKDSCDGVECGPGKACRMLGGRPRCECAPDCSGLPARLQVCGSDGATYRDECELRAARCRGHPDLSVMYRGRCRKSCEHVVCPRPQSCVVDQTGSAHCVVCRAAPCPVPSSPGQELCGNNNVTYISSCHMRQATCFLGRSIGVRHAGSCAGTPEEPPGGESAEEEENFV

[19] = target: Dickkopf-related protein 1 (Homo sapiens) (UniProt O94907); assay: DKK1 binders on small-molecule microarrays, primary screen, biochemical, small-molecule microarray, 635 nm fluorescence scan (AID 1106); conditions: DKK1 binding, higher = more signal;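 note: score merges emission near 667 nm with signal to noise over three replicate slides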
Sequence of Dickkopf-related protein 1 (Homo sapiens) (O94907 whole entry, looked up): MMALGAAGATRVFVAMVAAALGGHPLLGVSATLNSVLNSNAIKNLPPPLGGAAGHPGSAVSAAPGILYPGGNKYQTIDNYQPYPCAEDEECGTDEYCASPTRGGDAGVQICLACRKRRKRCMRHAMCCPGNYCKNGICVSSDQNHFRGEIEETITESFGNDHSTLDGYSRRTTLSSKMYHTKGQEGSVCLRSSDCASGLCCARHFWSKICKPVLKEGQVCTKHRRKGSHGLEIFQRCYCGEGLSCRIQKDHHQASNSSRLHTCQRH

[20] = system: Inhibin beta A chain (activin A); assay: INHBA (activin A) binders on microarrays, primary screen, biochemical, small-molecule microarray, 635 nm fluorescence scan (AID 1107); conditions: small-molecule microarray binding, higher = more signal;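 note: mouse activin A protein probed at 4.33 µg/mL on printed slides; score merges bound-protein fluorescence near 667 nm with spot signal-to-noise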

SMILES | composite z-score [1] | z-score [2] | z-score [3] | z-score [4] | composite z-score [5] | z-score [6] | composite z-score [7] | composite z-score [8] | composite z-score [9] | composite z-score [10] | composite z-score [11] | composite z-score [12] | composite z-score [13] | z-score [14] | composite z-score [15] | composite z-score [16] | composite z-score [17] | composite z-score [18] | composite z-score [19] | composite z-score [20]
CC(CCN1CCCCc2nc(C)c(C)cc21)=NO[C@@H](C)c1cn([C@H](CO)Cc2ccccc2)nn1 | 1.03 | 0.725 (inactive) | -0.0001 (inactive) | 0.17 (inactive) | 1.16 | 0.457 (inactive) | -0.0383 | 0.377 | 0.474 | 0.0317 | 0.683 | -0.217 | -0.46 | 0.16 (inactive) | 0.0253 | 0.54 | 0.593 | 0.902 | 1.17 | 0.788
CCN1C(=O)[C@H]2[C@H]3[C@H](O)[C@H](O)CC(=NNC(=O)OCc4ccc(OC)cc4)[C@@H]3CC[C@H]2C1=O | -0.235 | -1.31 (inactive) | -1.45 (inactive) | -0.287 (inactive) | 0.0228 | 0.214 (inactive) | 0.241 | 0.51 | -0.428 | -0.113 | -0.492 | 1.08 | 0.765 | 0.564 (inactive) | -0.0766 | 0.269 | -0.0752 | 0.0539 | -0.808 | 0.242
COc1ccc(O[C@H]2C=C[C@@H](c3ccccc3)O[C@@H]2COC(=O)CCC(C)=NOC(C)CN2CCCc3nc(C)c(C)cc32)cc1 (stereo not given in full) | 1.35 | 0.194 (inactive) | -0.629 (inactive) | -0.0642 (inactive) | 1.36 | 1.43 (inactive) | -0.0345 | 0.755 | 1.01 | -0.0106 | 0.817 | -0.176 | -0.433 | 0.063 (inactive) | 0.753 | 1.03 | 0.517 | 0.889 | 0.524 | 0.465
